The values below come from PubChem BioAssay (NCATS).

Records with an inconclusive call do not appear. A number with no mark means an inactive call. Calls of active or inactive are those of the source. Calls come from the whole dose curve.
Potency is the fitted concentration of half-maximal effect.

The nature of the experiment: S16 Schwann cell PMP22 intronic element beta-lactamase assay (AID 624044).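 For ratio activity, negative = inhibition: 0% = DMSO and -100% = potassium clavulanate positive control.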 Note: nearly all actives have a fitted effect of over 15% in size. Conditions: S16 rat Schwann cells, PMP22 element beta-lactamase FRET, 24 h; series mostly up to 38.3 µM; ratio activity, negative = inhibition: at the top concentration. The method in brief:
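Rat S16 Schwann cells with beta-Lac driven by a PMP22 intronic element, compound-treated 24 h at 37 °C. LiveBLAzer FRET B/G read: 460 nm normalized to potassium clavulanate vs DMSO; 535 nm FRET as viability; concentration-effect curves classified.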
With `C#C[C@]1(O)CC[C@H]2[C@@H]3CCC4=CCCC[C@@H]4[C@H]3C(=C)C[C@@]21CC`, the “ratio activity, negative = inhibition” value is -5.9%.
Same read-out and setting: the figure for `CC(C)N=c1cc2n(-c3ccc(Cl)cc3)c3ccccc3nc-2cc1Nc1ccc(Cl)cc1` is 3.01% [at 17.1 µM]; for `O=C(Nc1ccc(Br)cc1)c1cc(Br)c(Br)s1` it is -18%.
As to `CCCCC/C=C\C/C=C\CCCCCCCC(=O)O`, the “ratio activity, negative = inhibition” value is -10.2%.
The same measure, in the same setting: to `O=C(O)c1cc(=O)c2c3nc4ccccc4oc-3cc(=O)c2[nH]1` belongs -6.83%.
The same measure, in the same setting: the figure for `Cc1ccccc1OCC(O)CNCCOc1ccc(C(N)=O)cc1` (stereo unspecified) is -2.28%.
On the same count and under the same terms, to `C=CCSSSCC=C` belongs -4.19%.
Turning to `CC(=O)Oc1cc(C)c(OC(C)=O)c2ccccc12`, the “ratio activity, negative = inhibition” value is -9.91%.
Same read-out and setting: the figure for `CO[C@H]1C[C@@H]2CC[C@@H](C)[C@@](O)(O2)C(=O)C(=O)N2CCCC[C@H]2C(=O)O[C@H]([C@H](C)C[C@@H]2CC[C@@H](OCCO)[C@H](OC)C2)CC(=O)[C@H](C)/C=C(\C)[C@@H](O)[C@@H](OC)C(=O)[C@H](C)C[C@H](C)/C=C/C=C/C=C/1C` is -0.697%.
`COCC(=O)Nc1cc(Sc2ccccc2)ccc1N=C(NC(=O)OC)NC(=O)OC`: the “ratio activity, negative = inhibition” value is 0.507%.
Take `CCN(CC)CCOc1ccc(-c2nc3cc(Cl)ccc3s2)cc1`: the “ratio activity, negative = inhibition” value was -14.6%.
Still for that read-out and setting: to `CCOC(=O)C1=C(C)NC(C)=C(C(=O)OCC)C1c1ccccc1C=CC(=O)OC(C)(C)C` belongs 0.59%; to `O=S(=O)(O)c1cc(O)c2c(N=Nc3ccc(Nc4ccccc4)c4c(S(=O)(=O)O)cccc34)cc(S(=O)(=O)O)cc2c1`, 0.127%.
Take `CC[C@@]1(O)C(=O)OCc2c1cc1n(c2=O)Cc2cc3c([N+](=O)[O-])cccc3nc2-1`: the Potency is 1.41 µM (active).
The same measure, in the same setting: the figure for `CCCCCCCCCCCCCC[n+]1ccc(C)cc1` is 19.9 µM (active).
`O=S(=O)(O)c1ccc2c(N=Nc3ccc(S(=O)(=O)O)c4ccccc34)c(O)c(S(=O)(=O)O)cc2c1`: the “ratio activity, negative = inhibition” value is 5.78%.
